{"source": "PubChem BioAssay", "note": "Measured potencies and affinities stand elsewhere. Records with an inconclusive call do not appear. Unmarked numbers belong to inactive results. Activity calls are given as the source filed them.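 The calls were made as follows, unless noted: active = a dose-response fit showing signal loss, with half-maximal concentration no higher than twice the top tested dose; inconclusive = flat fit between 30% and 70% signal loss, or poor fit; inactive = the rest.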"}
{"assay": "fungal growth arrest, C. neoformans – Alamar Blue, cherry-picks, dose response (AID 686998;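 active = falling signal with fitted half-maximal potency no higher than twice the top valid tested dose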)", "settings": "Cryptococcus neoformans growth, 24 h; series mostly up to 35 µM; activity change, negative = inhibition: at the top concentration"}
{"smiles": "C[C@H](CO)N1C[C@H](C)[C@H](CN(C)Cc2ccc(-c3ccccc3)cc2)Oc2c(NC(=O)c3ccncc3)cccc2C1=O", "activity change, negative = inhibition": "-40.8%"}
{"smiles": "Cc1noc(C)c1NC(=O)N(C)C[C@H]1OCCCC[C@H](C)Oc2ccc(NC(=O)NC(C)C)cc2C(=O)N([C@@H](C)CO)C[C@@H]1C", "activity change, negative = inhibition": "27.6% [at 30 µM]"}
{"smiles": "C[C@H](O)C#Cc1ccc2c(c1)O[C@H](CN(C)Cc1ccncc1)[C@H](C)CN([C@H](C)CO)S2(=O)=O", "activity change, negative = inhibition": "-25%"}
{"smiles": "Cc1ccccc1NC(=O)C(=O)NCCCN1CCCC1=O", "activity change, negative = inhibition": "-4.44%"}
{"smiles": "COCC(=O)NC[C@H]1N[C@H](CO)[C@H]1c1ccc(C2=CCCC2)cc1", "activity change, negative = inhibition": "-4.25%"}
{"assay": "C. neoformans lysis by adenylate kinase leakage – AK release luminescence, cherry-picks, dose response (AID 687000;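 active = fitted dose curve reaches 40% lysis signal rise at or below the highest valid concentration tested for that sample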;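 also: luminescent detection of adenylate kinase leaking from lysed yeast; 0% = median neutral control signal and 100% = double that signal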)", "settings": "4 h, 100% = twice the neutral-control signal; series mostly up to 15 µM; lysis activity: at the top concentration", "units": {"lysis activity": "%"}}
{"smiles": "O=C(CSc1ncnc2c1cnn2-c1ccccc1)Nc1ccc2c(c1)OCO2", "lysis activity": 0.74}
{"smiles": "COc1ccc(C2=Nc3ccccc3NC(=O)C2N(C(=O)c2cc3ccccc3[nH]2)c2ccccc2)cc1", "note": "(configuration not stated)", "lysis activity": -29.7}
{"smiles": "C[C@@H]1CN([C@H](C)CO)C(=O)c2cc(NC(=O)Nc3cccc4ccccc34)ccc2O[C@@H]1CN(C)C(=O)Nc1ccccc1", "lysis activity": -1.49}
{"assay": "viability loss in HepG2 hepatoma cells – cell-based, cherry-picks, set 2, cytotoxicity control, dose response (AID 687002)", "settings": "ATP luminescence (CellTiter-Glo), 48 h; series mostly up to 26 µM; activity change, negative = cytotoxicity: at the top concentration"}
{"smiles": "COc1cccc(S(=O)(=O)Nc2ccc3c(c2)[C@H]2C[C@H](CC(=O)N(C)C)O[C@@H](CO)[C@H]2O3)c1", "activity change, negative = cytotoxicity": "-11.3%"}
{"smiles": "C[C@@H]1CN([C@H](C)CO)S(=O)(=O)c2ccc(C#CC3CC3)cc2O[C@H]1CN(C)CC1CCOCC1", "activity change, negative = cytotoxicity": "-0.77%"}
{"smiles": "C[C@H]1CN([C@@H](C)CO)C(=O)Cc2cc(NS(C)(=O)=O)ccc2O[C@@H]1CN(C)Cc1ccc(Cl)c(Cl)c1", "activity change, negative = cytotoxicity": "-0.706%"}
{"smiles": "COc1cccc(-c2ccc3c(c2)[C@H]2[C@H](CCN2C(=O)Cc2ccncc2)[C@H](CO)N3C)c1", "activity change, negative = cytotoxicity": "4.27%"}
{"smiles": "COc1ccc(NC(=S)NCc2ccc(Cl)cc2)c(OC)c1", "activity change, negative = cytotoxicity": "-1.38%"}
{"smiles": "C[C@H]1CN([C@@H](C)CO)C(=O)c2cc(-c3ccc(F)cc3)cnc2O[C@@H]1CN(C)CC1CCCCC1", "activity change, negative = cytotoxicity": "2.79%"}
{"smiles": "Cc1ccc(NC(=O)N2CCCC2C(=O)Nc2c(C)cc(C)cc2C)cc1", "note": "(configuration not stated)", "activity change, negative = cytotoxicity": "5.66%"}
{"smiles": "CCCNC(=O)C[C@@H]1CC[C@@H]2[C@H](COc3ccc(NC(=O)CCC)cc3C(=O)N2C)O1", "activity change, negative = cytotoxicity": "-4.61%"}
{"smiles": "C[C@H](CO)N1C[C@H](C)[C@@H](CN(C)CC2CCOCC2)Oc2ncc(C#Cc3ccc(F)cc3)cc2C1=O", "activity change, negative = cytotoxicity": "-9.91%"}
{"smiles": "COc1ccccc1CNC(=S)NCc1ccc(Cl)cc1", "activity change, negative = cytotoxicity": "9.58%"}
{"smiles": "COc1ccc(C2=Nc3ccccc3NC(=O)C2N(C(=O)c2cc3ccccc3[nH]2)c2ccccc2)cc1", "note": "(configuration not stated)", "activity change, negative = cytotoxicity": "-0.584%"}
{"smiles": "C[C@H]1CN([C@@H](C)CO)C(=O)c2cccc(NS(=O)(=O)c3ccc(Cl)cc3)c2O[C@@H]1CN(C)CC1CC1", "activity change, negative = cytotoxicity": "3.15%"}
{"smiles": "C[C@H]1CN([C@@H](C)CO)C(=O)c2cc(NC(=O)Nc3ccc(F)cc3)ccc2O[C@@H]1CN(C)S(C)(=O)=O", "activity change, negative = cytotoxicity": "3.79% [at 23.5 µM]"}
{"smiles": "C[C@@H]1CN([C@@H](C)CO)C(=O)c2cc(NS(=O)(=O)c3cn(C)cn3)ccc2O[C@@H](C)CCCCO[C@@H]1CN(C)Cc1ccc(C(F)(F)F)cc1", "activity change, negative = cytotoxicity": "14.5%"}
{"smiles": "C[C@H]1CN([C@@H](C)CO)C(=O)c2ccccc2-c2ccccc2CO[C@H]1CN(C)S(=O)(=O)c1cccc(C#N)c1", "activity change, negative = cytotoxicity": "2.34%"}
{"smiles": "O=C(NC1CCCCC1)N[C@H]1C=C[C@@H](CC(=O)N2CCOCC2)O[C@@H]1CO", "activity change, negative = cytotoxicity": "2.42%"}
{"smiles": "Cc1noc(C)c1S(=O)(=O)Nc1ccc2c(c1)CC(=O)N([C@H](C)CO)C[C@H](C)[C@@H](CN(C)S(=O)(=O)c1cn(C)cn1)O2", "activity change, negative = cytotoxicity": "8.33%"}
{"smiles": "C[C@H](CO)N1C[C@H](C)[C@@H](CN(C)Cc2ccc(-c3ccccc3)cc2)Oc2ccc(NC(=O)Nc3ccc(C(F)(F)F)cc3)cc2C1=O", "activity change, negative = cytotoxicity": "-6.07%"}
{"smiles": "C[C@@H]1CN([C@@H](C)CO)C(=O)Cc2cc(NC(=O)c3ccncc3)ccc2O[C@H]1CN(C)Cc1ccncc1", "activity change, negative = cytotoxicity": "0.955%"}
{"smiles": "CCN(Cc1ccccc1)C(=O)COc1ccccc1", "activity change, negative = cytotoxicity": "-0.157%"}
{"smiles": "N#Cc1ccc(C23CC4(C2)[C@H](CN(Cc2ccc(C(F)(F)F)cc2)[C@@H]4c2ccccc2)C3c2ccc(C(F)(F)F)cc2)cc1", "note": "(some centres not stated)", "activity change, negative = cytotoxicity": "-2.62%"}
{"smiles": "COC(=O)C1=C(C)N(Cc2ccc(Br)cc2)C(=S)NC1c1ccc(F)cc1", "note": "(configuration not stated)", "outcome": "inactive"}
{"smiles": "CC(C)NC(=O)N[C@H]1CC[C@@H](CCNC(=O)C2CC2)O[C@H]1CO", "activity change, negative = cytotoxicity": "25.7%"}
{"smiles": "COc1ccc(CN(C)C[C@H]2Oc3ccc(NC(=O)Nc4ccc(F)cc4)cc3CC(=O)N([C@@H](C)CO)C[C@@H]2C)cc1", "activity change, negative = cytotoxicity": "-5.97%"}
{"smiles": "Cc1ccc(CSc2ncnc3c2cnn3-c2ccc(C)cc2)cc1", "activity change, negative = cytotoxicity": "-9.7%"}
{"smiles": "Cc1ccc(S(=O)(=O)N[C@H]2C=C[C@@H](CC(=O)N3CCC(Cc4ccccc4)CC3)O[C@H]2CO)cc1", "activity change, negative = cytotoxicity": "3.05%"}
{"smiles": "CCCNC(C)C(=O)Nc1ccccc1C", "note": "(configuration not stated)", "activity change, negative = cytotoxicity": "-5.67%"}
{"smiles": "O=C(Cc1ccccc1)N[C@H]1C=C[C@@H](CC(=O)N2CCOCC2)O[C@@H]1CO", "activity change, negative = cytotoxicity": "-3.43%"}
{"smiles": "C[C@@H]1CN([C@@H](C)CO)C(=O)c2cc(NC(=O)Nc3ccccc3)ccc2O[C@@H]1CN(C)C(=O)Nc1cccc2ccccc12", "activity change, negative = cytotoxicity": "4.81%"}
{"smiles": "CCNC(=O)C[C@H]1CC[C@H](NC(=O)NC2CCCCC2)[C@@H](CO)O1", "activity change, negative = cytotoxicity": "-23.6%"}
{"smiles": "O=C(N[C@H]1CC[C@H](CCn2cc(-c3ccccn3)nn2)O[C@H]1CO)c1ccc(F)cc1", "activity change, negative = cytotoxicity": "-4.74%"}
{"smiles": "O=C(C[C@@H]1CC[C@H]2[C@@H](COC[C@H](O)CN2Cc2ccc(Oc3ccccc3)cc2)O1)Nc1nccs1", "activity change, negative = cytotoxicity": "10.7%"}
{"smiles": "S=C(Nc1ccc(Cl)cc1Cl)Nc1ccccc1Oc1ccccc1", "activity change, negative = cytotoxicity": "-1.7%"}
{"smiles": "C[C@@H]1CN([C@H](C)CO)C(=O)c2cc(NC(=O)Nc3cccc4ccccc34)ccc2O[C@@H]1CN(C)C(=O)Nc1ccccc1", "activity change, negative = cytotoxicity": "8.79%"}
{"smiles": "C[C@H](CO)N1C[C@H](C)[C@H](CN(C)Cc2ccc(-c3ccccc3)cc2)Oc2c(NC(=O)c3ccncc3)cccc2C1=O", "activity change, negative = cytotoxicity": "10.8%"}
{"smiles": "Cc1noc(C)c1NC(=O)N(C)C[C@H]1OCCCC[C@H](C)Oc2ccc(NC(=O)NC(C)C)cc2C(=O)N([C@@H](C)CO)C[C@@H]1C", "activity change, negative = cytotoxicity": "4.67% [at 23.5 µM]"}
{"smiles": "C[C@H](O)C#Cc1ccc2c(c1)O[C@H](CN(C)Cc1ccncc1)[C@H](C)CN([C@H](C)CO)S2(=O)=O", "activity change, negative = cytotoxicity": "14.7%"}
{"smiles": "Cc1ccccc1NC(=O)C(=O)NCCCN1CCCC1=O", "activity change, negative = cytotoxicity": "3.69%"}
{"smiles": "COCC(=O)NC[C@H]1N[C@H](CO)[C@H]1c1ccc(C2=CCCC2)cc1", "activity change, negative = cytotoxicity": "9.93%"}
